Source: PubChem (several laboratories)
A selection: hits, their analogues and other compounds. The true share with any hit is near 3%.
TROY signal inh – blocks TROY-dependent signaling in reporter cells; Q293 LMP1-TROYcd NF-kB luciferase reporter, 4 h; inhibition, % at 10 µM; 0.98% of 360,000 active;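 active = compounds whose plate-normalised and pattern-corrected inhibition of the luciferase reporter signal at the single screening dose is 50% or more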
MITF TRPM1 HTS – increases MITF-driven TRPM1 promoter luciferase signal; AID 588334; SK-MEL-5 TRPM1-promoter luciferase, 24 h; % of positive control, neutral wells = 0; 0.75% of 300,000 active; activation, % at 12.5 µM;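 active = mean activation of at least 80% with every replicate also reaching 80%; inconclusive = mean reaches 80% but some replicate falls short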
MITF TRPM1 inh – inhibitors of MITF-driven TRPM1 promoter in melanoma cells | SK-MEL-5 TRPM1 promoter luciferase, 24 h | inhibition, % at 12.5 µM | 0.83% of 330,000 active | AID 488899;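 active = mean inhibition across replicates of 60% or more, whatever share of single replicates reaches that level; inconclusive = some that reach 60%, reason not given; inactive = mean inhibition across replicates below 60%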
EBV LMP1 NFkB – Epstein-Barr LMP1 NF-kappaB reporter inhibition; 0.69% of 350,000 active; LMP1-induced NF-kappaB luciferase reporter cells, luminescence; inhibition, % at 12.5 µM; in the data active = inhibition above about 41%; inconclusive = no clear call, values can overlap the other calls
LGR2 antag – Drosophila LGR2 receptor signaling inhibition | HEK293 LGR2, CRE-luciferase, bursicon-stimulated, 4 h | inhibition, % at 9.99 µM | 0.35% of 380,000 active | AID 720647;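 active = drop in luminescence signal, shown as inhibition above about 50% in the replicate tests, limit read from the data, passing the limit was not always enough; inconclusive = probably only some replicates passing the limit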;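 note: agonist challenge used bursicon conditioned medium at about half maximal strength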
TWEAK-Fn14 inh – TWEAK-Fn14 signaling inhibition; TWEAK-stimulated Fn14 reporter cells, luciferase luminescence, 8 h; inhibition, % at 10 µM; 2% of 360,000 active; AID 1159606; in the data active = inhibition above about 50%
Hits are given with their value; i = inactive; ? = inconclusive; nt = not tested or not shown.

SMILES	TROY signal inh	MITF TRPM1 HTS	MITF TRPM1 inh	EBV LMP1 NFkB	LGR2 antag	TWEAK-Fn14 inh
COc1cc(S(=O)(=O)N2CCC(O)(c3cccc(C(F)(F)F)c3)CC2)ccc1-n1cnnn1	i	i	i	i	i	i
Cn1cnc([N+](=O)[O-])c1Oc1cccc2ccccc12	i	i	i	i	i	50
CC(C)N1CCc2c(sc(NC(=O)c3nc4ccccc4s3)c2C(N)=O)C1	i	i	i	i	i	i
O=C(CCN1C(=O)c2cccc3cccc(c23)C1=O)N1CCOCC1	i	83	i	i	i	i
CS(=O)(=O)c1ccccc1C(=O)Nc1ccc(-c2nc3ccccc3[nH]2)cc1	i	i	i	i	i	i
Cc1ccc(NC(=O)c2cc3c(s2)CCCC3)cc1S(=O)(=O)Nc1ccccc1Cl	i	i	i	i	i	78
Cc1c(CCC(=O)N2CCC(C(=O)O)(c3ccccc3)CC2)c(=O)oc2cc3oc4c(c3cc12)CCCC4	i	i	i	i	nt	87
O=C(N/N=C/c1coc2ccc(Cl)cc2c1=O)c1ccncc1	i	i	i	i	i	54
O=C(C[C@H]1CC[C@@H]2[C@H](COC[C@H](O)CN2S(=O)(=O)c2ccc(F)cc2)O1)N[C@H]1CCN(Cc2ccccc2)C1	nt	nt	nt	nt	i	nt
COc1ccc(NC(=O)N(C)C[C@H]2Oc3ccc(NC(=O)Cn4cnnn4)cc3C(=O)N([C@H](C)CO)C[C@H]2C)cc1	nt	nt	nt	nt	i	nt
COc1ccccc1-c1c(C)nn2c(-c3ccccc3)cc(C)nc12	i	i	i	i	i	i
C[C@H]1CN([C@@H](C)CO)C(=O)Cc2cc(NC(=O)C3CC3)ccc2O[C@H]1CN(C)C(=O)Nc1cccc2ccccc12	nt	nt	nt	nt	i	nt
C(#Cc1ccc2c(c1)COc1c3ccccc3nn1-2)c1ccccc1	i	100	i	i	i	i
CC(C)NC(=O)N(C)C[C@H]1Oc2cc(C#CC(C)(C)O)ccc2S(=O)(=O)N([C@@H](C)CO)C[C@@H]1C	nt	nt	nt	nt	i	nt
CCOc1ccc(Nc2ncnc3ccc([N+](=O)[O-])cc23)cc1	51	i	i	?	i	77
Cc1cccc(C)c1OCCOC(=O)c1cccc(S(=O)(=O)N2CCOCC2)c1	i	i	i	i	i	i
Cn1nc(-c2ccc(OCC(=O)Nc3ccccc3)cc2)c2ccccc2c1=O	i	nt	i	i	nt	53
C[C@@H]1CCCCO[C@H](CN(C)C(=O)Nc2ccc(F)cc2)[C@H](C)CN([C@@H](C)CO)C(=O)c2cc(NC(=O)Nc3ccc(C(F)(F)F)cc3)ccc2O1	nt	nt	nt	nt	i	nt
COc1cc(O)cc2occ(-c3ccc(O)cc3)c(=O)c12	i	i	i	i	i	i
O=C(Oc1cccc(Nc2ncnc3ccccc23)c1)c1ccccc1Cl	59	i	i	i	nt	82
CCCNC(=O)N1CCN(S(=O)(=O)c2ccc(C)c(C)c2)CC1	i	i	i	47	nt	i
CO[C@@H]1CN(C)C(=O)c2cc(NC(=O)C3CC3)ccc2OC[C@@H](C)N(C(=O)Nc2ccc(C(F)(F)F)cc2)C[C@H]1C	nt	nt	nt	nt	i	nt
O=C(c1cc(C2CC2)nc2ccc(Br)cc12)N1N=C(C(F)F)CC1(O)C(F)F (centres undefined)	54	nt	i	i	nt	i
NS(=O)(=O)c1ccc(N=Nc2ccc(O)c3ncccc23)cc1	i	i	i	i	i	i
Cc1cccc(Nc2nc3c(s2)CCCC3)c1	i	103	i	i	i	i
SMILES	TROY signal inh	MITF TRPM1 HTS	MITF TRPM1 inh	EBV LMP1 NFkB	LGR2 antag	TWEAK-Fn14 inh
COc1ccc(C(=O)Nn2c(SCC(=O)NCc3ccco3)nc3ccccc3c2=O)cc1	80	i	i	50	nt	88
CN1CCN(C(=O)C[C@@H]2C=C[C@H](NC(=O)Nc3ccccc3F)[C@H](CO)O2)CC1	nt	nt	nt	nt	i	nt
CCOC(=O)C1(CCOc2ccccc2)CCN(Cc2cccc(OCCO)c2)CC1	51	i	i	i	i	i
COCc1nnc(NC(=O)COc2ccc3c(c2)OCO3)s1	i	i	i	i	i	i
C[C@H](CO)N1C[C@H](C)[C@@H](CN(C)Cc2cccc(F)c2)Oc2cc(-c3ccc(F)cc3)ccc2S1(=O)=O	nt	nt	nt	nt	i	nt
Cn1c(=O)n(CCc2ccccc2)c(=O)c2c1nc1n2CCCN1Cc1ccccc1	i	i	i	i	i	52
CC1(C)CC(=O)c2sc(NC(=O)C(C)(C)C)nc2C1	i	i	i	i	i	i
COc1cc(OC)c2c(=O)cc(-c3ccccc3)oc2c1	i	i	i	i	i	i
CCn1c(/C=C/N(C)c2ccccc2)[n+](CC)c2ccc(Cl)cc21	i	i	65	i	i	i
COC(=O)c1cc(=O)n(Cc2ccc(OC)c(OC)c2)c(=Nc2ccc(F)cc2)s1	i	i	i	i	62	65
